Test results from PubChem BioAssay AID2796 (The Scripps Research Institute Molecular Screening Center, 2010).
The whole screen tested about 320,000 compounds, of which about 8,000 (2.5%) were called active. What follows is part of a selection rich in actives, with near analogues and random picks from the rest. Values without a mark were called inactive. No stated cut-off is given here; in the data, active means activation above about 47%; inactive means the rest.

target: Aryl hydrocarbon receptor (Homo sapiens) (UniProt P35869); test: AHR activators, primary screen, cell-based, luminescence, luciferase reporter, human (AID 2796); conditions: AHR-responsive luciferase reporter cells, at 5 µM, active compounds read high;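 further: 0% = vehicle wells and 100% = reference agonist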
Sequence (P35869 whole entry, looked up): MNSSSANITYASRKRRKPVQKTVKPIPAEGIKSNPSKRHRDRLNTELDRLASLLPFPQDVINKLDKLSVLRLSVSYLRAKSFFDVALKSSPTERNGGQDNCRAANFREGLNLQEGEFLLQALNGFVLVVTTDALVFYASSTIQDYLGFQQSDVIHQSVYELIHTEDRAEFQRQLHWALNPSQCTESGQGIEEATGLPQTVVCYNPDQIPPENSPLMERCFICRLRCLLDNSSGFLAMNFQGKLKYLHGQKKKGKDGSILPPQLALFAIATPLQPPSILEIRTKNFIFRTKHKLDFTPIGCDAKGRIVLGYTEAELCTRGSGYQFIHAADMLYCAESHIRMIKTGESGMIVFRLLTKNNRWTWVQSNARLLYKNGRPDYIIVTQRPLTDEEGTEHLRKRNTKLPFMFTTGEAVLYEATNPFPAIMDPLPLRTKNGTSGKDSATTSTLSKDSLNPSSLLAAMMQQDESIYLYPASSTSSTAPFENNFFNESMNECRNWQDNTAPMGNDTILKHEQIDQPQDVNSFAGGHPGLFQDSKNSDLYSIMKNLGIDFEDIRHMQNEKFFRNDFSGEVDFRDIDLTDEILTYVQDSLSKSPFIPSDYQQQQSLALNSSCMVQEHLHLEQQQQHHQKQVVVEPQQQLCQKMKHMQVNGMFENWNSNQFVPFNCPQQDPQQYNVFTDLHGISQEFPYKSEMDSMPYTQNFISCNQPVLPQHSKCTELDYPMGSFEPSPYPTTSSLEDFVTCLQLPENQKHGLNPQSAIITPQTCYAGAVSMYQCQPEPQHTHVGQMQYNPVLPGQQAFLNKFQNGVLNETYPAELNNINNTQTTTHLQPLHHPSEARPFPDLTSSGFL

Point of comparison: `O=C(CSC1=NCCS1)Nc1nc(-c2ccccc2)cs1`, activation 18.4%. Against it:
- O=C(CCCN1C(=O)CSc2ncccc21)N1CCN(c2cccc(C(F)(F)F)c2)CC1 — lower, 1.24%
- CNS(=O)(=O)c1ccc(C(=O)NCC(=O)NCCc2ccc3c(c2)OCCO3)cc1 — lower, -1.1%
- CCc1ccc(CNC(=O)C2CCN(c3nnc(C)c4c(C)n(-c5ccc(C)cc5)nc34)CC2)cc1 — lower, 1.85%
- COCCCNc1nc2c(-c3cccc(C(F)(F)F)c3)nnn2c2ccccc12 — higher, 29%
- COC(=O)Cn1nc(-c2ccccc2)c2cc(Cl)ccc21 — lower, 1.76%
- C=CCNC(=O)COc1coc(CN2CCN(Cc3ccccc3)CC2)cc1=O — lower, 1.03%
- O=C(COC(=O)/C=C/c1cccc(Cl)c1)NCc1cccs1 — lower, 1.89%
- CCc1cccc(C)c1NC(=O)COC(=O)CNC(=O)c1cccs1 — lower, 2.33%
- CC[C@@]12C(=O)N(c3ccccc3)C(=O)N1[C@H](c1ccc(Br)cc1)[C@@H]1C(=O)N(C(C)(C)C)C(=O)[C@@H]12 — lower, -0.76%
- CC(Sc1sc(=S)sc1SC(C)C(=O)O)C(=O)O (stereo not given) — lower, 4.16%
- COCCN1C2=C(COC(C)(C)C2)C(=S)NC1c1ccccc1 (stereo not given) — lower, 0.78%
- CC(=O)NCCC(=O)Nc1nc(-c2ccc3c(c2)OCCO3)cs1 — higher, 40.4%
- Clc1ccc(Cc2nnc(-c3cccs3)o2)cc1 — lower, -4.17%
- O=C(Nc1nc(-c2cccnc2)cs1)c1ccccc1F — lower, 11.7%
- Cc1ccc(Nc2nc(-c3ccc(O)cc3O)cs2)nc1 — lower, 16.5%
- O=C(NCc1cccnc1)C(=O)Nc1nc(-c2ccccc2)cs1 — lower, 8.85%
- COc1ccc(CCN(C(=O)COc2ccccc2)c2nc(-c3ccccc3)cs2)cc1OC — higher, 23.4%
- COc1ccc(CC(=O)Nc2nc(-c3ccc(F)c(F)c3)cs2)cc1OC — lower, -6.95%
- CC(=O)Nc1ccc(C(=O)Nc2nc(-c3cc(C)n(Cc4ccccc4)c3C)cs2)cc1 — lower, 2.48%
- CC(=O)NCC(=O)N(C)C(C(=O)Nc1ccc2c(c1)OCCO2)c1ccccc1 (stereo not given) — lower, 15%
- Cc1cc(=O)oc2c3c(cc(OCC(=O)NCc4ccccn4)c12)OC(C)(C)CC3 — lower, 4.58%
- FC(F)(F)c1ccc(-n2cn[nH]c2=S)cc1 — lower, -2.71%
- CCN1CCN(C(=O)c2cc3cc4ccc(OC)cc4nc3s2)CC1 — lower, 2.17%
- COc1ccc2c(c1OC)C(=O)OC2Nc1nc(-c2ccccc2)cs1 (stereo not given) — lower, -5.46%
- CCCn1c(CCNc2nc(-c3ccc(OC)cc3)cs2)nc2ccccc21 — lower, 15%
- Cc1ccccc1Nc1nc(-c2cccnc2)cs1 — lower, 2.23%
- CCCCn1nc(C(=O)Nc2cccc(C(=O)NC3CC3)c2)c2ccccc2c1=O — lower, -0.03%
- CC1(C)C2CCC13CS(=O)(=O)NC3C2 (stereo not given) — lower, 1.31%
- CN1CCN(C(=O)c2cnn(-c3ccccc3)c2NC(=O)c2ccc([N+](=O)[O-])cc2)CC1 — lower, 4.36%
- Nc1c(N(CCO)C(=O)C2CCCCC2)c(=O)[nH]c(=O)n1Cc1ccccc1 — lower, 0.25%
- O=C(Nc1ccccc1Cl)c1ccccc1S(=O)(=O)c1ccccc1[N+](=O)[O-] — lower, 2.48%
- COc1ccccc1C(=O)Nc1ccccc1C(=O)Nc1ccccc1 — higher, 18.5%
- Cc1ccc(NC2CCCN(C(=O)CCc3cn[nH]c3)C2)cc1C (stereo not given) — lower, 11.1%
- Cn1ncc(Br)c1C(=O)NC1CCCC1 — lower, -3.04%
- Cn1ncc(Br)c1C(=O)NCc1cccs1 — lower, -1.33%
- COC(=O)c1ccc(C(NC(=O)OCc2ccccc2)/C(C)=C/[C@@H](C)C(=O)NCc2ccc(OC)c(OC)c2)cc1 (stereo not given in full) — lower, 6.4%
- COc1ccc(NC(=O)CSc2nnc(C3CC3)n2C)cc1S(=O)(=O)N1CCCCC1 — lower, -0.33%
- COc1cc(OC)c(C(=O)NCc2ccc3c(c2)OCO3)cc1OC — lower, 14%
- Cc1ccc(CNCc2ccc3c(c2)OCO3)c(C)c1 — lower, 2.41%

`COCCCNc1nc2c(-c3cccc(C)c3)nnn2c2ccc(Cl)cc12` was tested, and the activation was 69.9% (active).
In the case of `COc1ccc(CCNc2nc(-c3cccc(NC(C)=O)c3)cs2)cc1OC`, the activation was 59% (active).
In the case of `c1ccc(Nc2nc(-c3ccncc3)cs2)nc1`, the activation was 79% (active).
With `CC(=O)Nc1cccc(-c2csc(Nc3cccc(C)n3)n2)c1` the activation was 61.1% (active).
In the case of `Clc1ccc(Nc2nc(-c3cccs3)cs2)nc1`, the activation was 96.2% (active).
`Cc1cccc(Nc2nc(-c3ccccc3)cs2)n1` was tested, and the activation was 95.5% (active).
For `COc1ccc(Nc2nc(-c3ccccc3)cs2)cc1`, the activation was 91.8% (active).
In the case of `CN(C)S(=O)(=O)Oc1ccccc1C(=O)Nc1ccccc1Cl`, the activation was 106% (active).
For `COc1ccccc1NC(=O)c1c(Br)cnn1C`, the activation was 57.9% (active).
With `COc1cc(CNCc2ccc3c(c2)OCO3)c([N+](=O)[O-])cc1OC` the activation was 111% (active).
